# Laboratory results: ChEMBL document CHEMBL3988442, “University of Dundee, Small-Polar-MMV Screening Library” (2021)
# For some assays here: Measured potencies and affinities stand elsewhere.
# What was measured:
# Parameters in all cases: scale not given: direction of the effect not stated beside the values
# [1] = biological target: Protein translocase subunit SecA (Escherichia coli (strain K12)) (UniProt P10408); assay: Assay to Identify E. coli SecA ATPase Inhibitors; type: functional; settings: 30 µM
# Chain of Protein translocase subunit SecA (Escherichia coli (strain K12)) (P10408 whole entry): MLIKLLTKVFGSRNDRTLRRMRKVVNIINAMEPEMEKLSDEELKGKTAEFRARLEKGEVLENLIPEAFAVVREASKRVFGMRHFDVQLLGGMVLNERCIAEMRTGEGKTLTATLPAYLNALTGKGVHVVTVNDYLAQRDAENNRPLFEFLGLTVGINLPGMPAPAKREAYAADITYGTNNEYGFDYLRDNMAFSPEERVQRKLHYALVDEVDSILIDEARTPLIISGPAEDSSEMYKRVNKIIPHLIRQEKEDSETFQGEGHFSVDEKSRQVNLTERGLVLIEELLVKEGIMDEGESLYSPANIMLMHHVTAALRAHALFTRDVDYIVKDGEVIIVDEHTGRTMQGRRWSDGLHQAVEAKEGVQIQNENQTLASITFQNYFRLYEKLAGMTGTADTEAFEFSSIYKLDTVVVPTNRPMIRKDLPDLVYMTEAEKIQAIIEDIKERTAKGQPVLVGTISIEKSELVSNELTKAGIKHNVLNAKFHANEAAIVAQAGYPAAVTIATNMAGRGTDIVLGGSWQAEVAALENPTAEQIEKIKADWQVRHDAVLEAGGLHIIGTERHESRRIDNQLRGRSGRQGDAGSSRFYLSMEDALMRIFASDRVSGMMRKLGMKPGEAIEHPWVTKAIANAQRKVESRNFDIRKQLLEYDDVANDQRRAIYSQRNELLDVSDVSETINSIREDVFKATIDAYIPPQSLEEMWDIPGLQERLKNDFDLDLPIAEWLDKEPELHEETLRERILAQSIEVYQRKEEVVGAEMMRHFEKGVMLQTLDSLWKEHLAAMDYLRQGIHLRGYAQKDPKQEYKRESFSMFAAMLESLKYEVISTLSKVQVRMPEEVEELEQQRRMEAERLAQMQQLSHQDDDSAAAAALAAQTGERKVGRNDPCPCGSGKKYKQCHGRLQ
# [2] = biological target: T1, Ubiquitin-activating enzyme e1, putative (Leishmania donovani (strain BPK282A1)) (UniProt E9BSI1); assay: Leishmania donovani Ubiquitin Activating Enzyme (LdE1); type: functional; settings: 30 µM
# T1 sequence (whole entry): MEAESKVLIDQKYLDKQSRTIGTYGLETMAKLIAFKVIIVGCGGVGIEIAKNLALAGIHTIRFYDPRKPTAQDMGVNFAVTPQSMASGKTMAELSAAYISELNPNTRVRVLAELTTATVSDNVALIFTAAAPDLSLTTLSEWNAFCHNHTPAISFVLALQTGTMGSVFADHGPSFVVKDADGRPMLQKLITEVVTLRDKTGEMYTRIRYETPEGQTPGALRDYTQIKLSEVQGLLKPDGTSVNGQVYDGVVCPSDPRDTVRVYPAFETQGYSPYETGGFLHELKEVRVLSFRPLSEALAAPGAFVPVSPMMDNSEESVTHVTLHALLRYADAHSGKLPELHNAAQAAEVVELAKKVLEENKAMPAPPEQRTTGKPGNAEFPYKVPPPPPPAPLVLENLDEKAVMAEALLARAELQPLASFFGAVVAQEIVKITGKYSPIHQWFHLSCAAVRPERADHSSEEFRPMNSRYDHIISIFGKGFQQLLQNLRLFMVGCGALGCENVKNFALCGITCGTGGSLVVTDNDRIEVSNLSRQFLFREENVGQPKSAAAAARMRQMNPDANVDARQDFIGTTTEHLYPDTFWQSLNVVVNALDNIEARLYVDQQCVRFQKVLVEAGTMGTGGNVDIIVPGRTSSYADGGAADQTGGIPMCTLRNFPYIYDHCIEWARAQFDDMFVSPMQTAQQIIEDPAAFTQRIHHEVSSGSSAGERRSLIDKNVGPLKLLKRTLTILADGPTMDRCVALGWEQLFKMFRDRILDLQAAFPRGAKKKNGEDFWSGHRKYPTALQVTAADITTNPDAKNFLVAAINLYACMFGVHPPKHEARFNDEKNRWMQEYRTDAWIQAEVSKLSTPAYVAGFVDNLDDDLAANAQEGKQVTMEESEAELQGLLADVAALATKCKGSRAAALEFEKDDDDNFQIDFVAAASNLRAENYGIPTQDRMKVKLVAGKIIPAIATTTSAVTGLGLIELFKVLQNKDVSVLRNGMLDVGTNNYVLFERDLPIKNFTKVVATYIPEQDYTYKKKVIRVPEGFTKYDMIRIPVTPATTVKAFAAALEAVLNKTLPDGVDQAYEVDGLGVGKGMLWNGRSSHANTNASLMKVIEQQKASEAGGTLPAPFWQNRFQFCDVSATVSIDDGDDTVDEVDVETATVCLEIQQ
# [3] = biological target: AMP-activated protein kinase, AMPK (Homo sapiens) (UniProt P54646+O43741+P54619+Q9UGJ0+Q9Y478+Q13131+Q9UGI9); assay: AMP-dependent Kinase enzyme assay. An in vitro enzyme assay that detects ADP turnover that is directly proportional to AMPK activity. This uses naive AMPK that is activated during the assay with MK-8722; type: functional; settings: 30 µM
# [4] = biological target: Sialic acid-binding Ig-like lectin 9 (Homo sapiens) (UniProt Q9Y336); assay: Hs-Siglec9 ALPHAscreen SOP 20170721; settings: 10 µM
# Chain of Sialic acid-binding Ig-like lectin 9 (Homo sapiens) (Q9Y336 whole entry): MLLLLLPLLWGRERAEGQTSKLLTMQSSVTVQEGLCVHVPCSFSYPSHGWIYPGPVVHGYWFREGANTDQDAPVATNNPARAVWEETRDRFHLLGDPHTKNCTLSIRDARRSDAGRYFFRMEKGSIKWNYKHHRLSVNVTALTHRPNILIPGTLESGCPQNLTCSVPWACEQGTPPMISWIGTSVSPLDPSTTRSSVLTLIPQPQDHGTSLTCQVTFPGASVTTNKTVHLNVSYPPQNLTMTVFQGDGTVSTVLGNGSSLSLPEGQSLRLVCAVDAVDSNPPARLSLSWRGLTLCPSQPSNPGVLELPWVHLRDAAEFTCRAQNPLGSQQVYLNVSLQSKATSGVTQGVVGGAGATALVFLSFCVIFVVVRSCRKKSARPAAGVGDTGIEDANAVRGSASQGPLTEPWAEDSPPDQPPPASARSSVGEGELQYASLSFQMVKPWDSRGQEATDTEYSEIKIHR
# Trypanosoma cruzi = assay: Trypanosoma cruzi phosphomannomutase and mannose-1-phosphate guanylyltransferase assay; type: functional; settings: 10 µM
# [5] = biological target: T2, Arginase-2, mitochondrial (Homo sapiens) (UniProt P78540); assay: in vitro enzyme assay to detect the production of urea directly proportional to the activity of Arginase II; type: functional; settings: 33.3 µM; further: in the data most compounds retested in dose-response had high values
# T2 sequence (whole entry): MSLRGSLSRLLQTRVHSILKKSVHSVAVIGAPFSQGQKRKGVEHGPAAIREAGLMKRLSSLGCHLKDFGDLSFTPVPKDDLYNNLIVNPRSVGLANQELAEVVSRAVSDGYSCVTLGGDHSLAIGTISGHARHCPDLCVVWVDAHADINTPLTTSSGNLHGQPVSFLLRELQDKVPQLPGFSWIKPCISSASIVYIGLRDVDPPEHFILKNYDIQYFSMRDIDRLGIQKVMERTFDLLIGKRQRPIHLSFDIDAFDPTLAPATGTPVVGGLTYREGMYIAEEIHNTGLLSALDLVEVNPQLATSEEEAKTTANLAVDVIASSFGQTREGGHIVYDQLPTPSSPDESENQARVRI
# [6] = biological target: T3, Proteasome subunit beta (Trypanosoma cruzi) (UniProt O96673); assay: Trypanosoma cruzi proteasome chymotrypsin-like activity (TcProtChymo) assay.; further: in the data most compounds retested in dose-response had high values; type: functional; settings: 9.37 µM
# T3 sequence (whole entry): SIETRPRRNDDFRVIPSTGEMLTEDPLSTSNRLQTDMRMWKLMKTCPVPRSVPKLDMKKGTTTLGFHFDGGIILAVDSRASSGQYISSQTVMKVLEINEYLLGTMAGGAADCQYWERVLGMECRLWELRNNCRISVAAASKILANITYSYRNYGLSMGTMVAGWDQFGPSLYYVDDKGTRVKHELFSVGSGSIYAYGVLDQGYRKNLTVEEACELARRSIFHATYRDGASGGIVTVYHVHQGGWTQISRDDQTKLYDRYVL
# Homo sapiens = species on record: Homo sapiens; assay: To identify inhibition of the IFN signalling (Jak-Stat) pathway via expression of an eGFP reporter gene under the control of an IFN-stimulated response element (ISRE) containing MxA promoter.; type: functional; settings: 30 µM
# [7] = biological target: T4, Tyrosyl-tRNA synthetase, putative (Trypanosoma cruzi (strain CL Brener)) (UniProt Q4DSP6); assay: Trypanosoma cruzi tyrosyl tRNA synthetase (TcYRS) _High Tyrosine SOP; type: functional; settings: 30 µM; further: in the data most compounds retested in dose-response had high values
# T4 sequence (whole entry): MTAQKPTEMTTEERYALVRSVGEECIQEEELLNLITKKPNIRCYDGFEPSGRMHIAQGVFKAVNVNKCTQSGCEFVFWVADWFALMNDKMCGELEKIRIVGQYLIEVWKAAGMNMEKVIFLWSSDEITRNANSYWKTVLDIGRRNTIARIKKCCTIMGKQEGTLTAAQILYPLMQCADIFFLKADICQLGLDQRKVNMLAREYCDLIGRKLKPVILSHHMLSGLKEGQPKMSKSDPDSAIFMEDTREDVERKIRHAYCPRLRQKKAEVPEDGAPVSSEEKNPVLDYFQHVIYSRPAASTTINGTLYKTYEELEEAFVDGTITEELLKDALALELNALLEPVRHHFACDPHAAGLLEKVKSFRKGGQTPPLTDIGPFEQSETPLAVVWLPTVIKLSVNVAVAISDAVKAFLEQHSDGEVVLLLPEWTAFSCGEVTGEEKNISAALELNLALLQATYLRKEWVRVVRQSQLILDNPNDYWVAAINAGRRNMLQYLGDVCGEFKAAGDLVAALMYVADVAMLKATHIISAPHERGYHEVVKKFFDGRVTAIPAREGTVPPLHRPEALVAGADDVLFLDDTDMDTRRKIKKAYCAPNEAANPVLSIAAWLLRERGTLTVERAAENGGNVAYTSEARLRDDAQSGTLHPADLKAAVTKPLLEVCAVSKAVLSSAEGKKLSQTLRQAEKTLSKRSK
# [8] = biological target: T4, Tyrosyl-tRNA synthetase, putative (Trypanosoma cruzi (strain CL Brener)); assay: Trypanosoma cruzi tyrosyl tRNA synthetase (TcYRS) SOP; type: functional; settings: 30 µM
# [9] = biological target: Chromo domain-containing protein 1 (Saccharomyces cerevisiae (strain ATCC 204508 / S288c) (Baker's yeast)) (UniProt P32657); assay: ScCHD-1 Enzyme Inhibition Assay; type: functional; settings: 30 µM; further: in the data most compounds retested in dose-response had high values
# Chain of Chromo domain-containing protein 1 (Saccharomyces cerevisiae (strain ATCC 204508 / S288c) (Baker's yeast)) (P32657 whole entry, the tested form may be a part): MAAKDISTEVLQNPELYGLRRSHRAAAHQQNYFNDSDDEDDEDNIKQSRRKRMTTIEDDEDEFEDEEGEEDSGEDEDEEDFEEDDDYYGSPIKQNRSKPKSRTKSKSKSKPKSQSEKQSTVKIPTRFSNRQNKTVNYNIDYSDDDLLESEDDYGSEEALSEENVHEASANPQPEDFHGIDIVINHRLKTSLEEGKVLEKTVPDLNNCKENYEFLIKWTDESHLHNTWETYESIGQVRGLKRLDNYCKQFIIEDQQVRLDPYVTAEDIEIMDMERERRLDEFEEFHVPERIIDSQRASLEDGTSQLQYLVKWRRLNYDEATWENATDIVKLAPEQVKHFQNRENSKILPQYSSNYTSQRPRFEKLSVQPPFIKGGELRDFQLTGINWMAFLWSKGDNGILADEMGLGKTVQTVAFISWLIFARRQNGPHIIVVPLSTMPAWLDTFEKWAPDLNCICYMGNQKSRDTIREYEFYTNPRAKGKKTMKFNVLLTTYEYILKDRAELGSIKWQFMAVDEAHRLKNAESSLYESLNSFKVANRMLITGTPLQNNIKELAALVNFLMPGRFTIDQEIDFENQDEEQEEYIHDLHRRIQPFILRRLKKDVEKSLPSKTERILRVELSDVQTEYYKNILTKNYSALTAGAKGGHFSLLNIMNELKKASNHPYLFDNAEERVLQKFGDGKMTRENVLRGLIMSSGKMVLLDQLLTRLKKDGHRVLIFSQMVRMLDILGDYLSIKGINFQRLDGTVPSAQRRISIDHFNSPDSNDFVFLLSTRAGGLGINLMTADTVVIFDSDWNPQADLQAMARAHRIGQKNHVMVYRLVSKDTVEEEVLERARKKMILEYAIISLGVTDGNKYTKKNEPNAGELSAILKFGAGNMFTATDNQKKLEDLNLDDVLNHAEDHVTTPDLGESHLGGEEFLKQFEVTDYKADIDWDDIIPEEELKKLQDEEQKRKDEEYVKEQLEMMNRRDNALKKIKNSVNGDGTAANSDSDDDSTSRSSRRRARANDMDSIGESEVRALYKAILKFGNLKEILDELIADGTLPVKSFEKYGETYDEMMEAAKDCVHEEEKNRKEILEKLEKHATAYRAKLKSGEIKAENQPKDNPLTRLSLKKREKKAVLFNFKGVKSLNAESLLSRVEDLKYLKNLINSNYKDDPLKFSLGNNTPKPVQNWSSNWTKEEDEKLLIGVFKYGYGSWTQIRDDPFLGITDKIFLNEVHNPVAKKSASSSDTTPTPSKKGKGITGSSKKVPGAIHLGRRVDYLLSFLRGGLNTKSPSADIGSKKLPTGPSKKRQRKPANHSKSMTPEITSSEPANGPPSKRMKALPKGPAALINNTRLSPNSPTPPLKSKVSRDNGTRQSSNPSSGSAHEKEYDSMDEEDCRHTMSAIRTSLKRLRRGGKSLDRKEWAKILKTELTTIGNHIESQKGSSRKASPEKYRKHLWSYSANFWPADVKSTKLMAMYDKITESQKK
SMILES,Percent Effect [1] [%],Percent Effect [2] [%],Percent Effect [3] [%],Percent Effect [4] [%],Percent Effect (Trypanosoma cruzi) [%],Percent Effect [5] [%],Percent Effect [6] [%],Percent Effect (Homo sapiens) [%],Percent Effect [7] [%],Percent Effect [8] [%],Percent Effect [9] [%]
COc1ccc(NC(=O)N2CCCC2c2ccco2)cc1OC (configuration not stated),0.301,13,7.21,-3.22,-4.24,-0.645,9.57,19.6,-5.29,14.1,-9.73
COCC1c2nnn(CC3CC3)c2CCN1C(=O)c1cccc(F)c1 (configuration not stated),-5.76,0,-4.62,0.968,-4.59,-0.248,3,10,5.38,6.17,1.63
Cn1c(Cn2ccnc2)nnc1C1CCN(Cc2cccnc2N)CC1,-2.31,-9.72,1.79,-9.15,-2.62,3.53,9.12,-8.94,2.1,2.56,-3.65
CCc1cc(NCC(O)CN2CCCCC2)n2ncnc2n1 (configuration not stated),-4.14,7.89,2.69,4.78,1.27,-2.37,15.2,3.03,4.25,13,-4.78
COCC(=O)N1Cc2cn(C)nc2C(COc2cccnc2)C1 (configuration not stated),1.2,15.6,0.672,-9.95,-0.493,7.1,10.4,35.1,1.06,6.41,-9.03
Clc1ccccc1-c1nc(CNCCn2cccn2)cs1,-1.85,-15.8,2.49,-0.874,9.02,0.383,10.9,13.7,9.31,17.1,14.2
CC(C)(C)c1nc(CN2CCCC2Cn2cccn2)no1 (configuration not stated),-1.54,26,-0.88,-2.85,2.81,6.41,17.7,18.5,12.6,26.8,-9.21
NC(=O)N1CC[C@H](O)[C@@H]1Cc1cccnc1,-2.51,2.7,6.84,-5.75,-9.48,4.78,24,5.65,0,7.69,-2.76
O=C(C1=CC2(CCNCC2)c2ccccc21)N1CCCC1,-0.609,2.67,6.96,-3.45,-7.53,-56.1,7.52,-19.8,-3.12,2.5,-6.64
O=C(Cc1ccc2c(c1)CCO2)N1CCN(c2cnccn2)CC1,-4.64,-7.89,2.2,-0.444,9.59,-1.53,0.167,5.16,3.43,7.32,-12.2
Cc1ccc(C)c(C(NC(=O)C(C)(C)C)c2cccnc2)c1 (configuration not stated),-1.95,13,3.34,-1.13,4.63,-0.645,14.3,21.8,4.23,6.41,-10.2
CCN1C[C@H]2CCN(C(=O)NC3CCCC3)CC[C@H]2S1(=O)=O,2.4,14.7,2.73,-7.67,-3.54,-5.81,15.5,2.2,1.06,5.13,-7.62
Cc1cc(C)n(CCC(=O)N2CCC(c3nc(C(C)C)no3)CC2)n1,-2.78,20.8,4.41,11.6,5.8,-40,16.5,-3.55,6.45,18.5,-7.45
CCC(=O)N1CCCC1c1nccnc1Nc1ncccn1 (configuration not stated),0.559,-6.76,18.4,0.16,-2.57,-0.232,-6.24,-9.16,1.07,-3.9,-6.85
Cc1nc(C)n(CC2CCCN2CCCOc2ccc(F)cc2)n1 (configuration not stated),-4.9,-15.2,-12.2,-1.58,7.84,0,8.93,7.36,8.37,13.9,-6.25
OCCC1CN(C2CCC2)CCN1C1CCCC1 (configuration not stated),-3.14,-1.39,-6.25,-1.98,7.87,-1.77,2.28,-37,1.05,7.69,3.1
Cc1noc2ncc(C(=O)N(CC3CCOC3)C3CC3)cc12 (configuration not stated),-0.0275,7.89,-3.99,3.92,-9.59,3.45,7.69,24.4,0.49,4.88,-5.66
O=C(CCNc1ncccn1)NCCc1ccn(-c2ccccc2)n1,-3.96,21.5,-1.83,-7.45,4.82,0.215,15.4,-2.32,6.25,20.2,-24.6
Cc1nccnc1N1CCC2(CCCN(C3CCOCC3)C2=O)C1 (configuration not stated),-7.49,-2.74,0.961,-4.09,-5.56,0,-1.63,27.4,0,-3.7,0.0613
CCOCC(=O)NC1(c2cccc(Br)c2)CC1,-8.13,0,0.838,9.79,-3.67,-2.38,7.76,13.1,-1.59,-2.44,-3.38
CCS(=O)(=O)N(C)C(=O)c1cc(C)n(-c2cccc(OC)c2)c1C,-6.4,20.2,-7.29,7.26,3.68,-5.32,4.34,28.1,4.43,21.5,-8.76
CC(C)C(C(=O)N1CCCN(Cc2nccn2C)CC1)N1CCCC1 (configuration not stated),-1.38,21.6,-0.295,-3.06,-1.58,-2.77,10.6,20,2.97,13.4,-5.79
